The compounds below were run on Pseudomonas aeruginosa PA14 wild type (assay: respiration area under curve with compound as sole nitrogen source, 24 h (OmniLog AUC (arbitrary units)); higher = more respiration / better utilisation as nitrogen source, active = 2000 or more).
Description: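 Biolog Phenotype MicroArray plates PM6-PM8: each di/tripeptide is the sole nitrogen source (IF-0 medium with succinate/ferric citrate and dye mix A). Tetrazolium reduction was read in the OmniLog every 15 min for 24 h at 37°C and summarised as area under the respiration curve (arbitrary units). The paper counts values below 2000 as no respiration and above 8000 as solid respiration. Replicate datasets are averaged.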

Respiration area under curve, active:
C[C@H](N)C(=O)N[C@H](C(=O)O)[C@@H](C)O (plate: PM6) 6750
CC(C)C[C@H](N)C(=O)N[C@H](C(=O)O)C(C)C (plate: PM7) 9910
NC(N)=NCCC[C@H](N)C(=O)N[C@@H](Cc1ccccc1)C(=O)O (plate: PM6) 9420
CC[C@H](C)[C@H](NC(=O)[C@@H](N)CCCN=C(N)N)C(=O)O (plate: PM6) 9540
CSCC[C@H](NC(=O)[C@@H](N)CCCN=C(N)N)C(=O)O (plate: PM6) 10500
C[C@@H](O)[C@H](N)C(=O)N[C@@H](CO)C(=O)O (plate: PM8) 7920
N[C@@H](CO)C(=O)N1CCC[C@H]1C(=O)O (plate: PM7) 14600
N[C@@H](CO)C(=O)N[C@@H](CO)C(=O)O (plate: PM7) 8860
CC(C)[C@H](NC(=O)[C@@H](N)CC(=O)O)C(=O)O (plate: PM6) 4290
N[C@@H](Cc1c[nH]c2ccccc12)C(=O)NCC(=O)O (plate: PM7) 3340
CSCC[C@H](N)C(=O)N[C@H](C(=O)O)C(C)C (plate: PM7) 4480
CSCC[C@H](NC(=O)[C@H](C)N)C(=O)O (plate: PM8) 6360
CC(C)C[C@H](NC(=O)[C@H](CC(C)C)NC(=O)[C@@H](N)CC(C)C)C(=O)O (plate: PM8) 5700
CC(C)C[C@H](NC(=O)[C@@H](N)CO)C(=O)O (plate: PM7) 7960
NC(N)=NCCC[C@H](NC(=O)[C@@H]1CCCN1)C(=O)O (plate: PM8) 12100
N[C@@H](Cc1c[nH]c2ccccc12)C(=O)N[C@@H](CO)C(=O)O (plate: PM7) 4810
O=C(O)[C@@H]1CCCN1C(=O)[C@@H]1CCCN1 (plate: PM7) 10500
C[C@H](NC(=O)[C@@H](N)CO)C(=O)O (plate: PM7) 10900
C[C@H](NC(=O)[C@@H](N)CCCN=C(N)N)C(=O)O (plate: PM6) 9790
NCC(=O)N[C@@H](CO)C(=O)O (plate: PM6) 7870
CC[C@H](C)[C@H](NC(=O)CN)C(=O)O (plate: PM8) 7100
CC(C)[C@H](N)C(=O)N[C@H](C(=O)O)C(C)C (plate: PM7) 9240
NCC(=O)N[C@@H](Cc1ccc(O)cc1)C(=O)O (plate: PM6) 2560
NCC(=O)NCC(=O)N[C@@H](Cc1ccccc1)C(=O)O (plate: PM8) 9740
NCC(=O)N[C@@H](CC(=O)O)C(=O)O (plate: PM8) 5610
CSCC[C@H](N)C(=O)N[C@@H](Cc1c[nH]c2ccccc12)C(=O)O (plate: PM7) 3640
CC(C)[C@H](NC(=O)[C@@H](N)CO)C(=O)O (plate: PM7) 8700
CC(C)C[C@H](N)C(=O)N[C@@H](C)C(=O)O (plate: PM6) 9330
CC(C)C[C@H](N)C(=O)NCC(=O)NCC(=O)O (plate: PM8) 10400
C[C@H](N)C(=O)N[C@@H](CC(=O)O)C(=O)O (plate: PM8) 10500
CC[C@H](C)[C@H](N)C(=O)N[C@@H](Cc1ccc(O)cc1)C(=O)O (plate: PM6) 2310
C[C@H](N)C(=O)N[C@@H](CCCN=C(N)N)C(=O)O (plate: PM6) 10100
N[C@@H](Cc1ccc(O)cc1)C(=O)NCC(=O)O (plate: PM7) 9630

Respiration area under curve, inactive:
O=C(O)[C@@H]1C[C@@H](O)CN1C(=O)[C@@H]1CCCN1 (plate: PM7) 0
CSCC[C@H](NC(=O)CN)C(=O)O (plate: PM6) 327
C[C@H](O)[C@@H](NC(=O)CN)C(=O)O (plate: PM8) 0
CC(C)C[C@H](NC(=O)[C@@H](C)N)C(=O)O (plate: PM8) 626
C[C@@H](N)C(=O)NCC(=O)NCC(=O)O (plate: PM8) 211
CSCCC(N)C(=O)NC(CCSC)C(=O)O (stereo not given) (plate: PM7) 0
N[C@@H](CC(=O)O)C(=O)N[C@@H](CC(=O)O)C(=O)O (plate: PM6) 119
